In PubChem BioAssay (EPA / NIEHS):
Several values for one entry are separate records, joined by “and”; a condition that tells them apart may be missing. Equal entries are not always repeated. Activity calls are given as the source filed them. How the source made its calls: active means hit-call score of the fitted dose curve at least 0.9, where 1 is the maximum; inactive means score below 0.9.

read-out: Vascular cell adhesion molecule 1 (VCAM1), VCAM1 (gene 7412); test: BSK_IMphg_VCAM1: BioMAP Diversity Plus: IMphg Assay for Vascular cell adhesion molecule 1 (VCAM1) Biomarker Activity (AID 2284286); conditions: primary human endothelial cells with macrophages
In short: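 ELISA read-out of VCAM-1 on venular endothelial cell/macrophage co-cultures at 24 h post-treatment, with DMSO as baseline and positive-direction fitting. Parallel sulforhodamine B total-protein staining (560 nm) served as the overt cytotoxicity measure.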

SMILES | AC50 | outcome
O=C(CC(=O)C(F)(F)C(F)(F)C(F)(F)F)c1cccs1 | 50.5 µM (active) and 43.4 µM (active) | –
O=P(O)(O)CCC(F)(F)C(F)(F)C(F)(F)C(F)(F)C(F)(F)C(F)(F)C(F)(F)C(F)(F)F | – | inactive
O=C(O)C(F)(F)OC(F)(F)C(F)(F)OC(F)(F)C(F)(F)OC(F)(F)C(F)(F)C(F)(F)C(F)(F)F | 51.8 µM (active) and 48.8 µM (active) | –
C=CC(=O)OCCC(F)(F)C(F)(F)C(F)(F)C(F)(F)C(F)(F)C(F)(F)C(F)(F)C(F)(F)F | – | inactive
O=S(=O)(O)C(F)(F)C(F)(F)C(F)(F)C(F)(F)C(F)(F)C(F)(F)C(F)(F)C(F)(F)C(F)(F)C(F)(F)F | – | inactive
OCC(F)(F)C(F)(F)C(F)(F)C(F)(F)C(F)(F)C(F)(F)C(F)(F)C(F)(F)C(F)(F)C(F)(F)C(F)(F)F | – | inactive
O=C(O)CCC(F)(F)C(F)(F)C(F)(F)C(F)(F)C(F)(F)C(F)(F)F | – | inactive
CN(Cc1cnc2nc(N)nc(N)c2n1)c1ccc(C(=O)N[C@@H](CCC(=O)O)C(=O)O)cc1 | – | inactive
O=P(O)(O)CCC(F)(F)C(F)(F)C(F)(F)C(F)(F)C(F)(F)C(F)(F)F | – | inactive
CN(CCO)S(=O)(=O)C(F)(F)C(F)(F)C(F)(F)C(F)(F)C(F)(F)C(F)(F)C(F)(F)C(F)(F)F | – | inactive
O=C(O)CCC(F)(F)C(F)(F)C(F)(F)C(F)(F)C(F)(F)F | – | inactive
